CHOP inhibitor: inhibitors of CHOP promoter induction, primary screen, cell-based, unfolded protein response, luciferase reporter | CHO-K1 CHOP-promoter luciferase, tunicamycin-induced, 15-18 h | 220,000 compounds, 3.8% hits | inhibition, % at 10 µM | AID 2732, 2010;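 active = compounds that reduced the stress-induced luciferase reporter signal by more than about 70% of percent inhibition, limit read from the data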;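 also: 0% = tunicamycin plus vehicle and 100% = wells without tunicamycin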
CF NFkB inh: inhibitors of PAF-induced NF-kB signaling, primary screen, cell-based, GFP fluorescence, uHTS; KKLEB NF-kB-GFP reporter, GFP fluorescence overnight; inhibition, % at 5 µM; 360,000 compounds, 0.86% hits; AID 588850, 2011;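 active = at least 50% inhibition at 5 µM, scaled per plate between neutral and stimulator controls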;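 also: PAF is a Pseudomonas aeruginosa culture filtrate used as stimulus; plate controls were PAF-stimulated DMSO wells for no effect and unstimulated DMSO wells for full effect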
HIF-2a block: HIF-2a reporter inhibitors, primary screen, luminescence, 786-0 RCC cells; inhibition, % at 18.8 µM; 360,000 compounds, 0.72% hits; 786-0 RCC cells HIF-2a reporter, luciferase luminescence, overnight;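 active = inhibition of the luminescence signal of 40% or more relative to plate controls, in a single-dose primary screen at 18.75 µM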
TRPM1 prom inh: inhibitors of MITF-dependent TRPM1 promoter reporter, primary screen, cell-based, SK-MEL-5, single point, luciferase; SK-MEL-5 TRPM1 promoter luciferase, 24 h; inhibition, % at 12.5 µM; 330,000 compounds, 0.83% hits; AID 488899, 2010;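 active = mean inhibition across replicates of 60% or more, whatever share of single replicates reaches that level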
Peg3 promoter: Peg3 promoter-driven luciferase inhibitors, primary screen, cell-based, HeLa, luciferase luminescence; 360,000 compounds, 1.7% hits; inhibition, % at 20 µM; HeLa PEG-Prom luciferase reporter, overnight;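 active = inhibition of at least 50% at 20 µM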
KKLEB tox: cytotoxicity in KKLEB CF airway cells, primary screen, cytotoxicity control for CF NF-kB inhibitor project, cell-based, uHTS, fluorescence assay plates; KKLEB CF airway cells viability, ATPlite luminescence, overnight; hits give low values; cells stimulated with P. aeruginosa culture filtrate; activity change (cytotoxicity), % at 5 µM; 360,000 compounds, 0.36% hits; AID 602141, 2011;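 active = corrected activity change at or below -50% at 5 µM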
An asterisk follows results filed as active; ? = inconclusive; / = no result given; ! = not active in a repeat. The list is not random: actives were taken first. Their share in the collection is about 4.3%.

SMILES	CHOP inhibitor	CF NFkB inh	HIF-2a block	TRPM1 prom inh	Peg3 promoter	KKLEB tox
COC(=O)c1sc2nc(N3CCCCC3)c3c(c2c1N)CCCC3	59	17	-1	0	-11	6
Cc1nn(Cc2ccccc2)c(Cl)c1/C=N/NC(=O)CNc1cccc(C(F)(F)F)c1	94*	19	24	-4	-17	-34
COc1ccc(C(=O)Nc2cc(C)c3c(=O)oc4ccccc4c3n2)cc1	88*	9	-6	/	-11	-16
O=C(Nc1ccc(F)cc1)c1oc2ccccc2c1NC(=O)C1CCCC1	71*	-27	-57	5	1	23
CC(C)c1cc2c(c(O)c1O)[C@@]13CCCC(C)(C)C1CC2OC3=O (some centres not stated)	/	-8	17	/	4	-5
COc1ccc(C(=O)N/N=C/c2c[nH]c3ccccc23)cc1	/	-5	-151	-6	-76	0
Cc1cnc(CN(C)C(=O)CC2C(=O)NCCN2CCCc2ccccc2)[nH]1 (configuration not stated)	/	5	8	-2	13	-16
COc1ccc(/C=C2/CCc3ccccc3C2=O)cc1CN1CCOCC1	-67	22	-6	-7	8	-21
COC(=O)C1=C(C)N(Cc2ccco2)C(=O)/C1=C\c1ccc([N+](=O)[O-])cc1	-31	-23	22	9	94*	-6
Cc1nc2c(-c3ccc(F)cc3)cnn2c(N)c1-c1ccccc1	/	-1	25	-1	-10	-54*
Cc1c(CCOC(=O)C23CC4(C)CC(C)(CC(C)(C4)C2)C3)sc[n+]1CC(=O)c1ccccc1	3	23	13	?	113*	-12
CCSc1nc2sc3c(c2c(=O)[nH]1)CCc1ccccc1-3	84*	2	0	12	-2	8
Cn1c(=O)c2c(nc(NC3CCCCC3)n2CC(=O)C23CC4CC(CC(C4)C2)C3)n(C)c1=O	81*	-8	16	19	22	-6
CCOC(=O)c1cc(-c2ccccc2C)n(CC2CC(c3ccc(OC)cc3)=NO2)n1 (configuration not stated)	/	-2	19	-2	2	-11
COc1cc(C(=O)Nc2ccncc2)cc(OC)c1OC	34	14	5	1	11	1
CCOc1ccc(NC(=O)CSc2ccc(-c3cccnc3)nn2)cc1	/	13	-6	-17	-22	-4
COC1=CC(=O)OC(c2ccccc2C(F)(F)F)C1 (configuration not stated)	/	/	4	/	/	/
CCOC(=O)c1ccc(N=c2sc(C(=O)OC)cc(=O)n2CCCN2CCOCC2)cc1	42	13	9	-1	3	-18
O=C(COC(=O)C12CC3CC(CC(C3)C1)C2)NCCc1ccccc1	77*	-4	1	-1	19	-5
CC[C@H](C)Cc1cn([C@@H](CCCCNC(=O)OC(C)(C)C)C(=O)NCCCCCCCCCCC(=O)N2CCN(C(=O)OC(C)(C)C)CC2)nn1	/	0	1	68*	26	-7
CN1CCN(c2ccc(-c3cccc(NC(=O)COc4ccc(Cl)cc4)c3)nn2)CC1	/	-9	-121	-66	-161	-15
Cc1cc(Sc2nnc(/N=C/N(C)C)s2)c2ccccc2n1	-82	59*	35	35	14	-29
O=C(N/N=C/c1cccnc1)/C(=C\c1cccs1)NC(=O)c1ccccc1	7	2	9	-5	20	0
O=C(N1CCCCC1)N1CCN(C(c2ccccc2)c2ccccc2)CC1	83*	7	17	1	19	12
Cc1ccc([C@@H]2C[C@H]3[C@@H](CN2S(=O)(=O)c2ccc(C)cc2)C(=O)C[C@@H](c2ccc(C)cc2)N3S(=O)(=O)c2ccc(Cl)cc2)cc1	/	3	-1	/	-1	26
SMILES	CHOP inhibitor	CF NFkB inh	HIF-2a block	TRPM1 prom inh	Peg3 promoter	KKLEB tox
Cc1ccsc1/C=C/c1ccc2cccc(O)c2n1	38	5	-128	-3	80*	-20
Cc1ccc(S(=O)(=O)Nc2ccc(NC(=O)CN3CCCCC3)c(Cl)c2)cc1	95*	4	-2	1	5	1
C/C(=N\NC(=O)c1cccc2ccccc12)c1ccccn1	/	-32	-58	76*	-16	4
O=C(CNc1ccccc1)N/N=C/c1cc([N+](=O)[O-])ccc1N1CCCC1	73*	3	11	4	11	4
Oc1ccc2nnc3c(Br)cnn3c2c1	/	-4	-3	-4	-18	9
CCCOc1ccc2c(c1)C(=NN=C(N)N)c1cc(OCCC)ccc1-2	/	-2	-12	-11	90*	-13
C=CCN(CC=C)c1cnn(-c2nc3ccccc3[nH]2)c(=O)c1Cl	43	9	-206	-60	-180	-9
FC(F)(F)c1cnc(COc2ccc(Cl)cc2Cl)c(Cl)c1	56	-6	-53	-48	-45	4
Cc1nn(C)c(C(=O)NC(=S)Nc2ccccc2O)c1Cl	/	8	0	12	6	16
Cc1ccc(C2CC(c3ccccc3)=NN2c2ccc(S(N)(=O)=O)cc2)cc1 (configuration not stated)	/	30	1	/	12	24
CC(C)c1nc(N2CCOCC2)c(C#N)c2c1CCC2	72*	18	18	-18	10	2
O=C1C(Nc2ccccc2)=C(N2CCCCC2)C(=O)c2ccccc21	12	16	-1	75*	34	4
O=C(NC1CCCCC1)C(c1ccncc1)N(Cc1ccccc1)C(=O)c1ccc(-c2ccccc2)[nH]1 (configuration not stated)	34	38	-32	21	14	-50*
Cc1ccc(-c2csc(NC(=O)c3ccc(F)cc3)c2C(=O)O)cc1	/	-3	-295	-50	-183	9
CN(C1=C(N2CCCCC2)C(=O)c2ccccc2C1=O)c1ccccc1	71*	9	-16	19	15	1
CN1CCN(C(=O)c2cnc(Cc3c[nH]c4ccccc34)c(I)c2)CC1	/	7	1	/	-14	-13
Cc1c(C=O)c2ccccn2c1C(=O)c1ccccc1	72*	20	21	-2	4	-10
COc1cc(-c2nnc(SCC(=O)c3cc(C)n(CC4CCCO4)c3C)o2)cc(OC)c1OC (configuration not stated)	25	-9	-19	7	-14	7
CN(C)CCCN=c1cc(-c2ccccc2)oc2ccc(Cl)cc12	-6	-20	-251	-78	100*	-4
O=C(CSc1nc(CCC2CCCC2)nc2ccccc12)NCc1ccc2c(c1)OCO2	95*	13	30	4	15	0
C#CCOCCOCCOCCNc1nc(N2CCOCC2)nc(N2CCN(C(=O)CCCCCCCCCCNC(=O)[C@@H](CCSC)n3cc(CCO)nn3)CC2)n1	/	-26	9	-16	23	21
